Source: PubChem BioAssay
Only some compounds are listed: those with a hit (about 8% of all), similar ones and a draw of the others.
HT1080 IDH1KD tx: kills HT-1080 cells with IDH1 knockdown. Potency, µM (doses to about 46.1 µM), without a hit: at the highest dose activity, negative = toxicity, actives largely listed as cytotoxic. 360,000 tested, 2% active. HT-1080 IDH1 knockdown viability, ATP luminescence, 48 h;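 also: 0% = DMSO wells and -100% = cell-free medium wells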
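Knockdown cells (IDH1KD HT-1080) received compounds 2 h after plating at 750 cells/well and were kept 48 h at 37 °C in 5% FBS RPMI. A CellTiter-Glo luminescence read gave % activity for curve fitting.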
SW480 rerep: induces DNA re-replication in SW480 colon adenocarcinoma cells; SW480 DNA re-replication, Hoechst DNA content imaging, 48 h; Potency, µM (top dose mostly 46.1 µM), inactives show at the highest dose re-replication activation, most hits filed as activators; 340,000 tested, 1.8% active; also: % of control where 0% means no effect; nearly all actives have a fitted effect of over 55% in size
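First, 250 cells per well were seeded. Next, compound or vehicle (23 nL) was pinned in, plates sat 48 hr at 37 C. Finally Hoechst was added for 40 min before fluorescence scanning.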
KB-3-1 tox: kills parental KB-3-1 adenocarcinoma cells. KB-3-1 viability, CellTiter-Glo ATP luminescence, 72 h. Potency, µM (doses to about 46.1 µM), hits mostly cytotoxic. 400,000 tested, 1.4% active; also: % is scaled to controls: 0 for no effect and ±100 for the full control effect; nearly all actives have a fitted effect of over 60% in size
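Multi-concentration cytotoxicity screen in KB-3-1 cells grown in DMEM lacking phenol red with 10% FBS. After 72 h at 37 °C with compound, ATP-dependent luminescence was recorded.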
KB-V1 MDR tox: KB-V1 MDR subline cytotoxicity; KB-V1 MDR cells viability, CellTiter-Glo, 72 h; AID 1347076; 400,000 tested, 3.4% active; Potency, µM (highest dose often 46.1 µM), usual class: cytotoxic; also: % is scaled to controls: 0 for no effect and ±100 for the full control effect; nearly all actives have a fitted effect of over 60% in size
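Readout: CellTiter-Glo luminescence, 10 min after addition. Cells: KB-V1 MDR subline, 72 h at 37 degrees C with compound. Analysis: corrected, normalized data fitted to concentration-effect curves.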
HT1080NT lethal: kills 2HG-producing HT-1080-NT fibrosarcoma cells | Potency, µM (titrated, usually from 46.1 µM), for the others: at the top dose activity, negative = less viability, most hits filed as cytotoxic | 360,000 tested, 1.6% active | HT-1080-NT fibrosarcoma viability, CellTiter-Glo ATP luminescence, 48 h | AID 686970;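 also: NT is the 2HG producing partner of a matched IDH1 knockdown line; 0% = DMSO-treated cells and -100% = media-only wells without cells; nearly all actives have a fitted effect of over 55% in size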
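HT-1080-NT fibrosarcoma cells (2HG-overproducing), 750 cells/well in RPMI with 5% FBS, dosed after 2 h and incubated 48 h at 37C. CellTiter-Glo luminescence normalized to DMSO and no-cell wells; concentration-response curves fitted and classed.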
MCF10A rerep: induces DNA re-replication in MCF 10a normal breast cells; MCF 10A DNA re-replication, Hoechst nuclear intensity, 48 h; 350,000 tested, 2.9% active; Potency, µM (series often up to 46.1 µM), for inactives: at the top dose activity, positive = re-replication, hits mostly activators; AID 624296; also: % of control where 0% means no effect; nearly all actives have a fitted effect of over 50% in size
* hit, by the source's call; i = inactive; u = inconclusive; x = no result shown; [ ] = another dose, or the depositor's remark. Calls follow the shape of the dose curve; as a rule, active = well fitted curve in the direction sought with a large enough effect; inconclusive = small, poorly fitted or top-dose-only effect, or another doubt; inactive = no such curve, though single readings can be large; an effect the other way counts as inactive or inconclusive. Potency is read from the fitted curve at half-maximal effect.

SMILES | HT1080 IDH1KD tx | SW480 rerep | KB-3-1 tox | KB-V1 MDR tox | HT1080NT lethal | MCF10A rerep
Cc1nn(Cc2ccccc2Cl)c(C)c1NC(=O)c1cc(-c2ccc(F)cc2)on1 | -2% | -4% | i | i | 7% | 4.1µM*
O=C1CC(c2cccc(Br)c2)c2cc3c(cc2N1)CCC3 (centres undefined) | 4.5µM* | -3% | 18µM* | 7.3µM* | 4.5µM* | u
CCC1=Nc2cc(C(=O)NCC3CCCO3)ccc2Sc2ccc(Br)cc21 (centres undefined) | 9.2µM* | 10µM* | 6.5µM* | 6.5µM* | u | u
CCc1ccc(CNC(=O)c2ccc(NC(=O)N3CCCCc4ccccc43)cc2)cc1 | x | x | i | i | x | x
Cc1ccc(S(=O)(=O)N2CCN(C(=O)c3cc(-c4cccs4)nn3-c3ccccc3)CC2)cc1 | 0% | 3% | i | 4.6µM* | -1% | 10%
Cc1onc(-c2ccccc2Cl)c1C(=O)Nc1nnc(C2CCCCC2)s1 | x | x | i | i | x | x
COc1cc(CCC(=O)OCC(=O)Nc2ccc(C(N)=O)cc2)cc(OC)c1OC | 2% | -4% | i | i | 5% | -4%
Cc1ccc(Sc2ccc(NC(=O)CCl)cc2)cc1C | -27% | u | u | u | -24% | u
CCOC(=O)c1c(C)oc2nc(C)nc(NCc3cccc(OC)c3)c12 | x | x | i | i | x | x
COC(=O)C1C2CC3c4[nH]c5cc(OC)ccc5c4CCN3CC2CC(OC)C1OC (centres undefined) | x | 2% | x | x | x | 22%
CO[C@H]1[C@H](O[C@H]2O[C@@H](C)[C@@H](O[C@@H]3C[C@](C)(O)[C@H](OC(=O)CC(C)C)[C@H](C)O3)[C@@H](N(C)C)[C@@H]2O)[C@@H](CC=O)C[C@@H](C)[C@@H](O)/C=C\C=C/C[C@@H](C)OC(=O)C[C@H]1OC(C)=O | x | -3%[20.6 µM] | x | x | x | 2%[20.6 µM]
CCCCc1nn2c(=O)cc(COC(=O)c3ccc(NC(=O)CCc4ccccc4)cc3)nc2s1 | x | x | i | i | x | x
Cc1ccc2nc(-c3ccccn3)c(NC3CCCC3)n2c1 | u | 16µM* | i | i | u | u
Cc1ccc(CNC(=O)CCn2cnc3ccccc3c2=O)cc1 | x | x | i | i | x | x
COc1ccccc1N(O)C1CC(=O)N(c2ccc(Br)cc2)C1=O (centres undefined) | -13% | 5% | i | i | -4% | u
Cc1cc(C)c(NC(=O)C2CCN(C(=O)N3CCOc4ccccc43)CC2)c(C)c1 | x | x | i | i | x | x
FC(F)(F)c1ccccc1NC(=S)NN=C1CCCCCC1 | 18µM* | 12µM* | u | u | 13µM* | u
Cc1c(NC(=O)C(C)OC(=O)C23CC4CC(CC(Br)(C4)C2)C3)c(=O)n(-c2ccccc2)n1C (centres undefined) | 11% | -32% | u | i | 11% | 1.5µM*
COCCN(Cc1ccccc1)C(=O)c1ccc2c(=O)n3c(nc2c1)CCC3 | 9% | -47% | i | i | 17% | 2%
Cc1ccc2nc(-c3ccc(NC(=O)C(F)(F)F)cc3)sc2c1 | x | x | u | i | x | x
Nc1nc(N)c2cc(Sc3ccc(Cl)cc3)ccc2n1 | 5.8µM* | x | u | u | 2.6µM* | x
CCN(CC)c1ccc(NC(=O)C(C)C)cc1 | 17% | -5% | i | i | 17% | -5%
COc1ccc(C2CC(=O)N3C(=C2C#N)SCC3(O)c2ccccc2)cc1 (centres undefined) | u | -2% | i | 21µM* | -14% | 21%
CC(C)c1ccc(NC(=O)c2cc(S(=O)(=O)N3CCCCC3)cn2C)cc1 | x | x | i | i | x | x
COC1=C(C)C(=O)C2=C(C1=O)C1C3CC4=C(C(=O)C(OC)=C(C)C4=O)C(CNC(=O)C(C)=O)N3C(C#N)C(C2)N1C (centres undefined) | 0.082µM* | u | 0.1µM* | 2.3µM* | 18µM* | u
SMILES | HT1080 IDH1KD tx | SW480 rerep | KB-3-1 tox | KB-V1 MDR tox | HT1080NT lethal | MCF10A rerep
Cc1cc(Nc2ccccc2)nc2cc(O)ccc12 | 13% | u | u | u | 2% | 21µM*
Cc1cc2c(cc1C)-n1nnnc1C(N1CCN(C(=O)OCc3ccccc3)CC1)C(=O)N2 (centres undefined) | u | x | u | 18µM* | u | x
CCOC(=O)CCc1ccc(NC(=O)/C=C/c2ccc([N+](=O)[O-])o2)cc1 | 2.9µM* | 7.3µM* | u | u | 8.2µM* | 9.2µM*
O=C(CSCc1ccccc1)N1CCN(c2ccccc2)CC1 | 10% | u | i | i | 5% | 5%
CCCc1nc(NCc2ccncc2)c2nnn(Cc3ccccc3F)c2n1 | 18µM* | -7% | i | u | u | -2%
Nc1nonc1-n1nnc(C(=O)N/N=C/c2cccc(Cl)c2Cl)c1CN1CCCC1 | 2% | 21µM* | i | i | 0% | u
Cc1ccc(NC(=O)Cn2c(=O)nc(-c3ccccc3F)c3cc(Cl)ccc32)c(Br)c1 | x | x | 16µM* | u | x | x
CCNC(=O)CC1C(=O)N(c2ccc(F)cc2)C(=O)N1Cc1ccc(OC)c(OC)c1 (centres undefined) | x | x | i | i | x | x
CCOC(=O)N1CCN(C(=O)CN(c2cccc(C)c2)S(=O)(=O)c2ccccc2)CC1 | 9% | -4% | i | 2.9µM* | 11% | 1%
Cn1nnnc1SCC(=O)c1ccc(Br)s1 | 11% | -3% | i | i | 0% | 0%
CCC(C)(Oc1ccc(C2(c3ccc(OC(C)(CC)C(=O)O)cc3)CCCCC2)cc1)C(=O)O (centres undefined) | x | -7% | x | x | x | 0%
O=Cc1cn[nH]c1-c1ccccc1 | 4% | -3% | i | i | 6% | 0%
COc1ccc2c(c1)C(=O)N1[C@H]3c4cc(Cl)ccc4OC[C@@H]3[C@H](c3ccccc3)[C@]1(C)C(=O)N2 | 15µM* | 9.2µM* | u | u | 6.5µM* | u
Cc1cc([N+](=O)[O-])ccc1NC(c1nnc(-c2ccccc2)o1)c1ccccc1F (centres undefined) | x | x | i | i | x | x
O=C(Nc1ccon1)c1cc(-c2ccccc2)nc2ccccc12 | 0% | 3% | i | u | -8% | 2%
CCOC(=O)c1[nH]c2ccc(C)cc2c1NC(=O)CN1CCCCC1 | -4% | 3% | i | i | -6% | 17%
CCOCCC(=O)Nc1ccc2c(c1)c(=O)n(C)n2C/C=C/c1ccccc1 | 4.1µM* | x | 6.5µM* | u | u | x
O=C(N/N=C\c1c(O)ccc2ccccc12)c1ccc(O)cc1 | u | u | i | i | u | -1%
